This note sets out measurements from PubChem BioAssay (Tox21).

Experiment [1] can be described thus: qHTS assay to identify small molecule antagonists of the glucocorticoid receptor (GR) signaling pathway - cell viability counter screen (AID 720693). Note: nearly all actives have a fitted effect of over 55% in size.
Experiment [2] is described as follows: qHTS assay for identifying genotoxic compounds that show differential cytotoxicity against isogenic chicken DT40 cell lines with known DNA damage response pathways - wild type cell line (AID 743012). Note: nearly all actives have a fitted effect of over 60% in size. The essentials:
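Wild type DT40, 300 cells/well, ~0.5 h settle at 37 C/5% CO2; compounds in DMSO added by pintool; 40 h at 37 C/5% CO2; CellTiter-Glo, 30 min RT; luminescence.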

Experiment [3] is described as follows: qHTS assay for identifying genotoxic compounds that show differential cytotoxicity against isogenic chicken DT40 cell lines with known DNA damage response pathways - Rev3 mutant cell line (AID 743014). Note: nearly all actives have a fitted effect of over 55% in size.
The nature of experiment [4]: qHTS assay for identifying genotoxic compounds that show differential cytotoxicity against isogenic chicken DT40 cell lines with known DNA damage response pathways - Rad54/Ku70 mutant cell line (AID 743015). Note: nearly all actives have a fitted effect of over 60% in size.
Experiment [5] in a line: qHTS assay to identify small molecule antagonists of the androgen receptor (AR) signaling pathway using the MDA cell line - cell viability counter screen (AID 743041; note: nearly all actives have a fitted effect of over 45% in size). A digest of the protocol:
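MDA-kb2 AR-luc cells (MMTV-luciferase, AR/GR responsive) treated with compounds plus R1881 agonist for 16 h at 37C. CellTiter-Fluor added at 15.5 h; fluorescence read after 30 min in the same wells.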

The nature of experiment [6]: qHTS assay to identify small molecule antagonists of the thyroid receptor (TR) signaling pathway - cell viability counter screen (AID 743064). Note: nearly all actives have a fitted effect of over 50% in size. A digest of the protocol: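 Plate GH3.TRE-Luc cells; incubate 4 h at 37 °C; add compound, then T3 to 1 nM final; incubate 23.5 h; add CellTiter-Fluor; incubate 30 min at 37 °C, 5% CO2; read fluorescence.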
Experiment [7] can be described thus: qHTS assay to identify small molecule antagonists of the thyroid receptor (TR) signaling pathway (AID 743065). Note: series mostly up to about 70 µM; nearly all actives have a fitted effect of over 55% in size. A digest of the protocol:
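GH3.TRE-Luc rat pituitary cells (two TREs driving luciferase) were dosed with compound, then stimulated with 1 nM T3 (final) for 23.5 h at 37 C. ONE-Glo luminescence was the read-out, with CellTiter-Fluor fluorescence as the cytotoxicity counter-screen.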

Experiment [8] deals with thyroid hormone receptor (rat, GH3 cells). Description: qHTS assay to identify small molecule agonists of the thyroid receptor (TR) signaling pathway (AID 743066; calls by dose curve).
The nature of experiment [9]: qHTS assay to identify small molecule antagonists of the estrogen receptor alpha (ER-alpha) signaling pathway - cell viability counter screen (AID 743074; calls by dose curve;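 note: HEK293 cells carrying ER-alpha-UAS-bla reporter stimulated with 17beta-estradiol; nearly all actives have a fitted effect of over 45% in size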).
Experiment [10] can be described thus: qHTS assay to identify small molecule antagonists of the estrogen receptor alpha (ER-alpha) signaling pathway using the BG1 cell line (AID 743080; calls by dose curve;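 note: BG1 cells stimulated with 17beta-estradiol alongside compound; series mostly up to about 70 µM; nearly all actives have a fitted effect of over 25% in size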). The essentials: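 BG1-Luc-4E2 cells (endogenous full-length ER-alpha, 4xERE luciferase) hormone-starved 5 days in charcoal-stripped FBS, plated 4,000/well for 24 h, then compound plus 17beta-estradiol for 21.5 h at 37 C; ONE-Glo luminescence read.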

Experiment [11] in a line: qHTS assay to identify small molecule antagonists of the estrogen receptor alpha (ER-alpha) signaling pathway using the BG1 cell line - cell viability counter screen (AID 743081).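 Note: compound given together with 17beta-estradiol as the ER stimulus; series mostly up to about 70 µM; nearly all actives have a fitted effect of over 45% in size.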
The target of another experiment is Aromatase (Homo sapiens) (UniProt P11511). Description: qHTS assay to identify aromatase inhibitors (AID 743083). Note: series mostly up to about 70 µM; nearly all actives have a fitted effect of over 55% in size.
Sequence of Aromatase (Homo sapiens) (P11511 whole entry, looked up): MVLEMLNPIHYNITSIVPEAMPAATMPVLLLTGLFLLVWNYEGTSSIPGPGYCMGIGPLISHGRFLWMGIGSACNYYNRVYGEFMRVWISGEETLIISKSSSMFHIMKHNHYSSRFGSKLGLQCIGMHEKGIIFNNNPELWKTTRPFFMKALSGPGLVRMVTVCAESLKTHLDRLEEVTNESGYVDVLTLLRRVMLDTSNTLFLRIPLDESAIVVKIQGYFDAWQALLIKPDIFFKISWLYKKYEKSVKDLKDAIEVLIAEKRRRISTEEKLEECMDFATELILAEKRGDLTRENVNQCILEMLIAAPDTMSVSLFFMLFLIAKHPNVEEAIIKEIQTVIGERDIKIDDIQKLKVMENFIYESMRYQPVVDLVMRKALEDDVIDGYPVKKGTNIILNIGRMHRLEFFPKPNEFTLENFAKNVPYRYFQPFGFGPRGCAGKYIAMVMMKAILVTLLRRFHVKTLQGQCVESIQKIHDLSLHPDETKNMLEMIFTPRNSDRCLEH
A short description of experiment [12]: qHTS assay to identify small molecule antagonists of the androgen receptor (AR) signaling pathway - cell viability counter screen (AID 743033; note: nearly all actives have a fitted effect of over 45% in size).
The target of experiment [13] is Estrogen receptor (Homo sapiens) (UniProt P03372). Description: qHTS assay to identify small molecule antagonists of the estrogen receptor alpha (ER-alpha) signaling pathway (AID 743069; active = well fitted curve in the direction sought with a large enough effect in the signal ratio in the repeat runs, not every such curve was filed as active; the % refers to the signal ratio). The essentials:
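HEK293 ER-alpha-UAS-bla GripTite cells, held overnight in 2% charcoal-stripped FBS, 5,000 cells/well, preincubated 4 h, then compound plus 17beta-estradiol for 18 h at 37C. Beta-lactamase read by LiveBLAzer B/G FRET substrate, 2 h at room temperature.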

For experiment [14] the target is unchanged. Description: qHTS assay to identify small molecule agonists of the estrogen receptor alpha (ER-alpha) signaling pathway (AID 743075; calls by dose curve).
The target is the same in experiment [15]. Description: qHTS assay to identify small molecule agonists of the estrogen receptor alpha (ER-alpha) signaling pathway using the BG1 cell line (AID 743079). Note: nearly all actives have a fitted effect of over 20% in size.
The target in experiment [16] is Androgen receptor (Homo sapiens) (UniProt P10275). Description: qHTS assay to identify small molecule antagonists of the androgen receptor (AR) signaling pathway (AID 743035; active = well fitted inhibition curve with a large enough effect in the signal ratio in the repeat runs, not every such curve was filed as active; the % refers to the signal ratio). The essentials:
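Fluorescence from a beta-lactamase FRET substrate (LiveBLAzer B/G, 2 h, room temperature) measured inhibition of R1881-stimulated signaling in GeneBLAzer AR-UAS-bla HEK293 cells exposed to compound for 16 h at 37C.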

Experiment [17] has the same target. Description: qHTS assay to identify small molecule agonists of the androgen receptor (AR) signaling pathway (AID 743036; active = well fitted activation curve with a large enough effect in the signal ratio in the repeat runs, with a control signal flat, not every such curve was filed as active; the % refers to the signal ratio). The essentials: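 Reporter line: GeneBLAzer AR-UAS-bla-GripTite (HEK293). Steps: plate cells, 4 h rest, add compounds, 16 h at 37C, add LiveBLAzer B/G substrate, 2 h at RT, read fluorescence.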
The target is the same in experiment [18]. Description: qHTS assay to identify small molecule agonists of the androgen receptor (AR) signaling pathway using the MDA cell line (AID 743040; note: nearly all actives have a fitted effect of over 20% in size; note: potency is the fitted concentration of half-maximal effect). The essentials:
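MDA-kb2 breast carcinoma cells carrying MMTV-luciferase (responsive to AR and GR), plated 5 h then treated 16 h with compounds at 37C, 0% CO2. Read-out was ONE-Glo luminescence after 30 min at room temperature.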

For experiment [19] the target is unchanged. Description: qHTS assay to identify small molecule antagonists of the androgen receptor (AR) signaling pathway using the MDA cell line (AID 743042; note: nearly all actives have a fitted effect of over 55% in size). The essentials: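 MDA-kb2 breast carcinoma cells carrying MMTV-luciferase (AR/GR responsive) were co-treated with compounds and the agonist R1881 for 16 h at 37C. Inhibition read as ONE-Glo luminescence; CellTiter-Fluor fluorescence measured in parallel for cytotoxicity.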

A number with no mark means an inactive call. Inconclusive results are not listed. Calls of active or inactive are those of the source. Unless noted, calls come from the whole dose curve; as a rule, active = well fitted curve in the direction sought with a large enough effect in the repeat runs; inconclusive = weak or mixed curves; inactive = no such curve, though single readings can be large; an effect the other way counts as inactive or inconclusive. Positions of bridges follow the written chain, without caps; N, C: chain ends. Non-standard residues stand in square brackets, D forms with d. Residues, ends and D or L forms follow the SMILES beside them. hArg = N=C(N)NCCCC[C@H](N)C(=O)O; Mpa = O=C(O)CCS

Sequence of Androgen receptor (Homo sapiens) (P10275 whole entry, looked up): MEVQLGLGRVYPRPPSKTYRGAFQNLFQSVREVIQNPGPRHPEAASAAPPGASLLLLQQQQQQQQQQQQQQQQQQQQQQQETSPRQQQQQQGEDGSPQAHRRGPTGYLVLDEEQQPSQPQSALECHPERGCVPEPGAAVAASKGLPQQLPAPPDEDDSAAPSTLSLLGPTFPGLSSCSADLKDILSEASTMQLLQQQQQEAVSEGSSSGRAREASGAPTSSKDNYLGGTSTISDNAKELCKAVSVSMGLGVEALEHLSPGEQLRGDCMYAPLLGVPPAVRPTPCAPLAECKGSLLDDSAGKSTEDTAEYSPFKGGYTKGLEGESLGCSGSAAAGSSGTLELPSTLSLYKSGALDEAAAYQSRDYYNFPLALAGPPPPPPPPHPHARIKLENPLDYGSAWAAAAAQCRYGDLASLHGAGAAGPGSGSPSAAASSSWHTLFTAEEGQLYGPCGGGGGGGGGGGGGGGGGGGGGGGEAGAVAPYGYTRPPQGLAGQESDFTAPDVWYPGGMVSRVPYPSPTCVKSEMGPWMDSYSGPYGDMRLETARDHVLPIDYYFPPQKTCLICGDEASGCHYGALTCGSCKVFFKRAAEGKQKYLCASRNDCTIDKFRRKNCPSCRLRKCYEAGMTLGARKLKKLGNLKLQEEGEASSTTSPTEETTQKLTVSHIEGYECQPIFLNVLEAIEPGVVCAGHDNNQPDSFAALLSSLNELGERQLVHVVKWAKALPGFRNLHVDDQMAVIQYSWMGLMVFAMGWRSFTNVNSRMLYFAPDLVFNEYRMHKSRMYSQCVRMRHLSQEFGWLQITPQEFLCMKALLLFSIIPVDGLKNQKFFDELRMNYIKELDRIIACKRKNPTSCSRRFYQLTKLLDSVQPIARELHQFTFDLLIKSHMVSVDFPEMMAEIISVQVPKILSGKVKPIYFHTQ
Sequence of Estrogen receptor (Homo sapiens) (P03372 whole entry, looked up): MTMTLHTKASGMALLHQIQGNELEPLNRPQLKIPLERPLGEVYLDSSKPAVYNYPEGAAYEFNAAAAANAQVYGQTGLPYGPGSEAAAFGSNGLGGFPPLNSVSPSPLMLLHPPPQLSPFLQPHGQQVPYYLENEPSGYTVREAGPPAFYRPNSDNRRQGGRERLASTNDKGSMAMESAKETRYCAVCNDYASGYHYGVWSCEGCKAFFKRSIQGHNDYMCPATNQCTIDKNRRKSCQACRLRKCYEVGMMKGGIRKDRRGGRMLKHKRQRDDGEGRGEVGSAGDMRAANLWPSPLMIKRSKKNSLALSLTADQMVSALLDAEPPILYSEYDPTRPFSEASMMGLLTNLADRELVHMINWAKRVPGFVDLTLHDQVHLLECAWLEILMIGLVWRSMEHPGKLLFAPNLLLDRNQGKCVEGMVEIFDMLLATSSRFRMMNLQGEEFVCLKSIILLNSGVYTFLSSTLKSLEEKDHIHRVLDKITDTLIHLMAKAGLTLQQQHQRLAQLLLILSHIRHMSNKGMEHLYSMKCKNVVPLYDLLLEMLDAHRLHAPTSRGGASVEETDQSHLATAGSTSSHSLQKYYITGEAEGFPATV

Turning to `NC(=O)[C@@H]1CSSCCC(=O)N[C@@H](CCCCN=C(N)N)C(=O)NCC(=O)N[C@@H](CC(=O)O)C(=O)N[C@@H](Cc2c[nH]c3ccccc23)C(=O)N2CCC[C@H]2C(=O)N1` ([Mpa][hArg]GDWPC-NH2; disulfide 1-7), the molecule was classed as inactive (in [1]; in [8]; in experiment [9]; in experiment [10]; in the experiment with Aromatase (Homo sapiens)). Also, the Potency entry in [2], in experiment [3], in experiment [4], in experiment [5], in [6] and in [7] was “inactive” in each case. Moreover, the Potency result in experiment [11] is “inactive”.
As for `COC(=O)/C=C\C(=O)O`, the call in experiment [1], in experiment [12], in experiment [8], in experiment [13], in [9] and in experiment [10] was inactive. Further, the call in the experiment with Aromatase (Homo sapiens) was inactive. For the same molecule, the Potency result in experiment [2], in [4], in experiment [5], in [6], in experiment [7] and in experiment [14] was “inactive” throughout. Further, the Potency result in [15] and in experiment [11] was “inactive” each time.
For the molecule `CC(C)Cn1cnc2c1c(=O)n(C)c(=O)n2C`, the molecule was classed as inactive in experiment [1], in [12], in experiment [8], in experiment [13], in experiment [9] and in experiment [10]. The call with Aromatase (Homo sapiens) was inactive. Moreover, the Potency result in experiment [2], in [4], in experiment [5], in experiment [6], in [7] and in experiment [14] was “inactive” in each case. For the same molecule, the Potency result in experiment [15] and in [11] was “inactive” throughout.
With `C#CCN[C@@H]1CCc2ccccc21`, the molecule was classed as inactive in experiment [1], in experiment [16], in [17], in experiment [19], in experiment [8] and in [13]. In addition, the outcome (in experiment [9]; in [10]; with Aromatase (Homo sapiens)) was inactive. Besides, the Potency result in [2], in experiment [3], in experiment [4], in [18], in [5] and in [7] was “inactive” throughout. Further, the Potency result in [14], in [15] and in experiment [11] was “inactive” throughout.
As to `CC(C)Nc1ccccc1`, the outcome in experiment [1], in experiment [12], in experiment [8], in [13], in experiment [9] and in experiment [10] was inactive. The molecule was classed as inactive in the experiment with Aromatase (Homo sapiens). The Potency result in experiment [2], in experiment [4], in experiment [5], in experiment [6], in [7] and in experiment [14] was “inactive” each time. Also, the Potency result in experiment [15] and in experiment [11] was “inactive” throughout.
Consider `N[C@@H](CSCCCO)C(=O)O`, for which the outcome in experiment [1], in [12], in experiment [16], in experiment [17], in experiment [19] and in experiment [8] was inactive. For the same molecule, the molecule was classed as inactive (in experiment [13]; in experiment [9]; in experiment [10]; with Aromatase (Homo sapiens)). For the same molecule, the Potency result in experiment [2], in experiment [4], in [5], in [6], in experiment [7] and in [14] was “inactive” throughout. The Potency result in [15] and in experiment [11] was “inactive” each time. For the same molecule, the Potency in [18] is 33.5 µM (active).
Regarding `Cc1c(NC(=O)c2cccnc2)c(=O)n(-c2ccccc2)n1C`, the call (in experiment [1]; in experiment [8]; in experiment [13]; in [9]; in experiment [10]; with Aromatase (Homo sapiens)) was inactive. In addition, the Potency entry in experiment [2], in [3], in experiment [4], in experiment [5], in experiment [7] and in experiment [14] was “inactive” throughout. Also, the Potency entry in experiment [15] and in experiment [11] was “inactive” each time.
Turning to `CC(=O)c1cc(C)oc1C`, the call in experiment [1], in experiment [12], in experiment [16], in [17], in [19] and in [8] was inactive. The outcome (in experiment [9]; with Aromatase (Homo sapiens)) was inactive. Moreover, the Potency entry in experiment [2], in [4], in experiment [18], in [5], in experiment [6] and in experiment [7] was “inactive” throughout. The Potency result in [11] is “inactive”.
As to `CCCCC1CCC(O)CC1` (stereo not drawn), the molecule was called inactive in [1], in experiment [12], in experiment [16], in experiment [17], in [19] and in [8]. In addition, the result (in experiment [9]; with Aromatase (Homo sapiens)) was inactive. Also, the Potency entry in [2], in experiment [4], in experiment [18], in [5], in experiment [6] and in experiment [7] was “inactive” in each case. The Potency result in [11] is “inactive”.
As for `NCc1ccc(S(N)(=O)=O)cc1`, the call (in [1]; in experiment [8]; in experiment [9]; with Aromatase (Homo sapiens)) was inactive. Besides, the Potency result in experiment [2], in experiment [3], in experiment [4], in experiment [5], in [6] and in experiment [7] was “inactive” throughout. In addition, the Potency result in experiment [11] is “inactive”.
For the molecule `CN(C)CCCCl`, the result in [1], in experiment [12], in experiment [8], in [13], in experiment [9] and in experiment [10] was inactive. Besides, the molecule was classed as inactive with Aromatase (Homo sapiens). Besides, the Potency entry in experiment [2], in [3], in experiment [4], in experiment [6], in [7] and in [14] was “inactive” each time. Moreover, in [11], the Potency entry is “inactive”.
